Assay outcomes as filed in PubChem.
Neddylation inh – inhibitors of human cullin neddylation; TR-FRET cullin neddylation, biochemical; inhibition, % at 25 µM; 360,000 compounds, 0.58% hits; in the data active means inhibition above about 36%
Target sequence (P61081 whole entry, looked up): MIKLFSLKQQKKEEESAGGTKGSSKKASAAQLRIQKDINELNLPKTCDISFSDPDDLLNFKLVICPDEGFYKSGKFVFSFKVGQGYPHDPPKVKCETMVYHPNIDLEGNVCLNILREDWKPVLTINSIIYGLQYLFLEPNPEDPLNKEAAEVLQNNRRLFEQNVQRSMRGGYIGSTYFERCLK
Target sequence (Q13564 whole entry, looked up): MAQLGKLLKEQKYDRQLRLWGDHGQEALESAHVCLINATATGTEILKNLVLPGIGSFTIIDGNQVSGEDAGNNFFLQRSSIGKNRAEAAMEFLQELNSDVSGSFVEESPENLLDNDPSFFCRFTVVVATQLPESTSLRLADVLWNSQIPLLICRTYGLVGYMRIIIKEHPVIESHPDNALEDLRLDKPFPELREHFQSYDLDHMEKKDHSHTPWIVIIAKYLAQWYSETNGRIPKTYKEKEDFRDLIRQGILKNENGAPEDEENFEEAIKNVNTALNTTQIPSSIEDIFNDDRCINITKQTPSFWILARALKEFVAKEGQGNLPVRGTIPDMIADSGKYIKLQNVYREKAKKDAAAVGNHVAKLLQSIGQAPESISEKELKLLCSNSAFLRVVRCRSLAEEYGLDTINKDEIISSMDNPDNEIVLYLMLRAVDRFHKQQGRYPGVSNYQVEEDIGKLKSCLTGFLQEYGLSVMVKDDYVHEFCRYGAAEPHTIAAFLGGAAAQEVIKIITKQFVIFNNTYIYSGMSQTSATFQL
GC-B act – GC-B (human) receptor activation | P20594 | HEK293-GC-B cells, CNP EC30, cGMP TR-FRET; 0% at EC30 CNP, 100% saturating CNP | activation, % at 10 µM | 370,000 compounds, 0.11% hits;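 active means activation at 10 µM reaching about 35% in either raw or pattern-adjusted values, limit read from the data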
GC-A act – GC-A (human) enzyme activation; 370,000 compounds, 0.14% hits; AID 1671463; HEK293 GC-A cells, cGMP TR-FRET, EC30 ANP; 0% at EC30 ANP, 100% saturating ANP; activation, % at 10 µM; in the data active means activation above about 40%
NadD block – NadD (S. aureus) enzyme inhibition; AID 602399; purified NadD enzyme, colorimetric absorbance read-out; 360,000 compounds, 0.78% hits; inhibition, % at 20 µM; in the data active means inhibition above about 26%
Neddyl inh conf – cullin neddylation inhibition, confirmation. shares compounds with Neddylation inh. TR-FRET cullin neddylation biochemical assay. calls only at 25 µM. 1,800 compounds, 13% hits. AID 652217; in the data active means inhibition above about 40%;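 further: neddylation substrate is the cullin 1 ring ligase complex with SKP2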
A number is an active result; i = inactive; nt = no result shown; + = active, no number. Compounds with a hit are over-represented: about 1.5% of the library has one in this group of screens.

SMILES | Neddylation inh | GC-B act | GC-A act | NadD block | Neddyl inh conf
O=C(N/N=C/c1ccc(-c2cccc(C(F)(F)F)c2)o1)c1ccccc1O | 51.4 | i | i | i | i
CN(C)c1ccc(C=C2SC(=S)NC2=O)cc1 | i | i | i | i | nt
COc1ccc(-c2nn(-c3ccccc3)cc2/C=N/Nc2ccc(Cl)c(C(=O)O)c2)cc1OC | 43.6 | i | i | i | i
Cc1cc(=O)oc2cc(OCC(=O)Nc3c(C)n(C)n(-c4ccccc4)c3=O)c(Cl)cc12 | 40 | i | i | i | i
Cc1ccc(C2CCC3(CCC(=O)N3CCO)CC2)cc1 (configuration not stated) | nt | i | i | nt | nt
C(=C\c1nnc(-c2cccs2)o1)/c1ccccc1 | 47.8 | i | i | i | i
N#Cc1cccc(C(=O)Nc2ccc(S(=O)(=O)Nc3nccs3)cc2)c1 | i | i | i | i | nt
Cc1ccc(/C=C/c2nnc(-c3ccccc3)o2)cc1 | i | i | i | i | nt
CC(=O)Nc1ccc2nc(-c3ccccc3)cn2c1 | 44 | i | i | i | i
Cc1ccccc1N(C)C(=O)Cn1nnc(-c2ccccc2F)n1 | nt | i | i | nt | nt
O=C(NC1CCCCN(Cc2cccc(Cl)c2)C1=O)c1ccccc1 (configuration not stated) | nt | i | i | nt | nt
C=CCN1C(C(=O)OC)CN(Cc2cn(CCC3OCCO3)nn2)CCS1(=O)=O (configuration not stated) | nt | i | i | nt | nt
Cc1cccn2c(=O)c(C=Nc3ccccc3)c(NCCO)nc12 | 45.8 | i | i | i | i
C=CCN=C1NC(c2ccccc2)C(C(=O)OC)=C(C)N1C (configuration not stated) | nt | i | i | nt | nt
COCC(=O)N1CCC(C(=O)NC2CCCc3ccccc32)CC1 (configuration not stated) | nt | i | i | nt | nt
CC1(C)CC(=O)c2cc(OCC(=O)N3CCN(c4ccccc4F)CC3)ccc2O1 | 52.0 | i | i | i | nt
O=S(=O)(c1cccs1)N1CN(Cc2ccccc2)c2nc3ccccc3nc21 | 41 | i | i | i | i
CC(=O)Nc1nc(-c2ccc([N+](=O)[O-])cc2)cs1 | i | i | i | i | nt
Cc1cc(NS(=O)(=O)C2CCN(C(=O)Cc3ccc(Cl)c(Cl)c3)CC2)no1 | nt | i | i | nt | nt
CC1(C)OC(=O)C2=C(CC(CCc3ccccc3)OC2c2cccc(C(F)(F)F)c2)O1 (configuration not stated) | nt | i | i | nt | nt
Nc1nonc1-n1nnc(C(=O)N/N=C/c2ccc3c(c2)OCO3)c1CSc1ccccc1 | 42.1 | i | i | i | i
N#Cc1nc(-c2ccco2)oc1N1CCc2ccccc2C1 | 45.3 | i | i | i | i
COC(=O)C1=C(C)N(Cc2ccc(C(F)(F)F)cc2)C(=NCc2ccccc2)NC1c1ccc(C(F)(F)F)cc1 (configuration not stated) | nt | i | i | nt | nt
COC(=O)c1ccc(C#Cc2ccccc2)o1 | 38.8 | i | i | i | i
CC(C)CN(C(=O)COC(=O)c1ccccc1NCc1ccco1)c1c(N)n(Cc2ccccc2)c(=O)[nH]c1=O | 63 | i | i | i | i
SMILES | Neddylation inh | GC-B act | GC-A act | NadD block | Neddyl inh conf
COc1ccc(C=NNC(=O)c2ccccc2NS(=O)(=O)c2cccs2)cc1O | i | i | i | i | nt
CCCC[n+]1ccn(-c2nc3ccccc3nc2[N-]S(=O)(=O)c2cccs2)c1 | 43 | i | i | i | i
Cc1nc(NC(=O)c2ccccc2)sc1-c1csc(NCc2ccco2)n1 | i | nt | nt | 47 | nt
CN=Cc1c(NC)nc2c(C)cccn2c1=O | 42.8 | i | i | i | +
Cc1ccc(-c2ccc(/C=C3\SC(N4CCOCC4)=NC3=O)o2)cc1 | i | i | i | i | nt
COc1cc2[nH]c(=S)n(C3CCCC3)c(=O)c2cc1OC | i | i | i | i | nt
COc1cc(-c2nc3ccc(C)cn3c2Nc2ccc3c(c2)OCCO3)ccc1O | nt | 39 | i | i | nt
O=c1[nH]c2cc3c(cc2cc1CN(Cc1cccs1)Cc1nnnn1Cc1ccco1)OCCO3 | 45.0 | i | i | i | i
Cc1ccccc1Nc1c(-c2cccnc2)nc2ccccn12 | 39 | i | i | i | i
CC(=O)c1ccc(-c2ccc(C(=O)NCC(c3ccc(F)cc3)N3CCOCC3)o2)cc1 (configuration not stated) | 57 | i | i | i | +
COc1ccccc1-c1ccc(/C=C2/C=C(CC(C)C)OC2=O)o1 | nt | i | i | i | nt
Cn1cc(-c2ccc(Cl)cc2)cc(C#N)c1=O | 46 | i | i | i | i
C[C@H]1COc2cc(Br)ccc2S(=O)(=O)N1Cc1cn(Cc2ccc(Br)cc2)nn1 | nt | i | i | nt | nt
CCN=C1S/C(=C/c2ccc(-c3ccc(F)cc3)o2)C(=O)N1CC | i | i | i | i | nt
COC[C@H]1CCCN1c1ccc2c(c1)O[C@H](C)CCN(C1CC1)S2(=O)=O | nt | i | i | nt | nt
O=S(=O)(c1cccs1)N1CN(Cc2ccc(F)cc2)c2nc3ccccc3nc21 | i | i | i | i | nt
CC1(C)C2CCC1(CS(=O)(=O)NC1CCCC1)C(=O)C2 (configuration not stated) | 42.6 | i | i | i | i
O=C(N/N=C/c1sc(N2CCOCC2)nc1-c1ccccc1)c1ccccc1O | 48.5 | i | i | i | i
COC(=O)C1CN(Cc2ccc(C)cc2)CCS(=O)(=O)N1Cc1cn(Cc2ccc(F)cc2)nn1 (configuration not stated) | nt | i | i | nt | nt
Cc1ccc(C)c(S(=O)(=O)/N=C2\C=C(NS(=O)(=O)c3ccccc3)C(=O)c3ccccc32)c1 | i | i | i | 29 | nt
C=CCSc1nc2c(c(=O)[nH]c(=O)n2C)n1Cc1ccc(C)cc1 | i | 38 | i | i | nt
c1ccc(-c2nc3ccccc3[nH]2)cc1 | i | i | i | i | nt
N#CC1=C2N=C(N)c3ccccc3N2C2=C(C(=O)CCC2)C1c1cccc(Cl)c1 (configuration not stated) | i | i | i | i | nt
Cc1ccc(S(=O)(=O)N2CC3(COC(C)(C)OC3)C[C@H]2CON2C(C)(C)CCCC2(C)C)cc1 | nt | i | i | nt | nt
CN1C(=O)Cc2cc(S(=O)(=O)N3CCN(c4ccc(Cl)cc4)CC3)ccc21 | i | i | i | i | nt
SMILES | Neddylation inh | GC-B act | GC-A act | NadD block | Neddyl inh conf
COc1ccc(CCNC(=O)COC(=O)/C=C/c2cc(OC)ccc2OC)cc1 | 49 | i | i | i | nt
CCOC(=O)[C@]12CCCCC/C=C\1N(Cc1ccc(OC)cc1)C(=O)[C@H]2CC(=O)NCC12CC3CC(CC(C3)C1)C2 | nt | i | i | nt | nt
Nc1ccc(C(=O)N/N=C/c2sc(N3CCOCC3)nc2-c2ccccc2)cc1 | 48.2 | i | i | i | i
Cc1nn(C)c(C)c1CN(C)C(=O)c1cc2nc(-c3ccco3)cc(C(F)(F)F)n2n1 | 42 | i | i | i | i
Cc1cc(C(=O)O)ccc1-c1ccc(/C=C2\NC(=O)N(Cc3ccccc3Cl)C2=O)o1 | nt | nt | nt | i | nt
Cc1ccc(-c2cc(-c3nnc(SCC(=O)Nc4ccccc4-c4ccccc4)n3N)[nH]n2)cc1 | nt | i | i | nt | nt
CCOC(=O)[C@]12CCCCC/C=C\1N(CCc1ccc(Cl)cc1)C(=O)[C@H]2CC(=O)NCc1cccc(C(F)(F)F)c1 | nt | i | i | nt | nt
Nc1c(C(=O)Nc2ccc3c(c2)OCCO3)nnn1Cc1ccc(F)cc1 | 50 | i | i | i | i
C=CCN1[C@H](C)COc2cc(F)ccc2S1(=O)=O | nt | i | i | nt | nt
